Bioassay records as filed in PubChem BioAssay.
A selection: hits, their analogues and other compounds. The true share with any hit is near 6.9%.
S-ASM inh: inhibitors of human secretory acid sphingomyelinase; P17405; placental ASM, HMU-PC fluorogenic substrate, 60 min; Potency, µM (titrated, usually from 57.5 µM), actives largely listed as inhibitors; actives 0.006% (n = 340,000); AID 504937
Target sequence (P17405 47-631 limits assumed): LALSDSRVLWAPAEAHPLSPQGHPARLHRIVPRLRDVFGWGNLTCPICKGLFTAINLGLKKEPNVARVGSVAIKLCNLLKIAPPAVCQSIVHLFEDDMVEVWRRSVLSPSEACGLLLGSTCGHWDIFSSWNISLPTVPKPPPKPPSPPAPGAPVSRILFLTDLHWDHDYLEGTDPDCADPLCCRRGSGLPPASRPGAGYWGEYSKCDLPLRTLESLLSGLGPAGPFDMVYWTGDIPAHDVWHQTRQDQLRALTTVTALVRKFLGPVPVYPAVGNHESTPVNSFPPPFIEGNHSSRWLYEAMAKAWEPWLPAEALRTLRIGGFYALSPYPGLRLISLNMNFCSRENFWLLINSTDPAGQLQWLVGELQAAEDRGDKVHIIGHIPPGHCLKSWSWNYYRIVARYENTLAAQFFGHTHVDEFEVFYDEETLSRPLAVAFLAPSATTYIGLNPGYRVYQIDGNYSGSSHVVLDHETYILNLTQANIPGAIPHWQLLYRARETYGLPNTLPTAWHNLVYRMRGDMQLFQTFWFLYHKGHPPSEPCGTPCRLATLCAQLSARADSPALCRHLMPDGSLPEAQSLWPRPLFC
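HMU-PC0 cleavage (9 uM final) by human placental ASM, 60 min at 37 °C following 10 min compound exposure at RT; stopped at pH 10, fluorescence Ex 386/Em 447 nm.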
KB-V1 MDR tox: KB-V1 MDR subline cytotoxicity | KB-V1 MDR cells viability, CellTiter-Glo, 72 h | Potency, µM (series often up to 46.1 µM), hits mostly cytotoxic | actives 3.4% (n = 400,000) | AID 1347076; further: nearly all actives have a fitted effect of over 60% in size
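Readout: CellTiter-Glo luminescence, 10 min after addition. Cells: KB-V1 MDR subline, 72 h at 37 degrees C with compound. Analysis: corrected, normalized data fitted to concentration-effect curves.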
MCF10A rerep: inducers of DNA re-replication in MCF 10A breast cells; AID 624296; Potency, µM (titrated, usually from 46.1 µM), actives largely listed as activators; MCF 10A DNA re-replication, Hoechst nuclear intensity, 48 h; actives 2.9% (n = 350,000); further: nearly all actives have a fitted effect of over 50% in size
SW480 rerep: DNA re-replication induction in SW480 cells; SW480 DNA re-replication, Hoechst DNA content imaging, 48 h; Potency, µM (doses to about 46.1 µM), hits mostly activators; actives 1.8% (n = 340,000); AID 624297; further: nearly all actives have a fitted effect of over 55% in size
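Image-based read-out: total Hoechst fluorescence of nuclei (405 nm excitation, 500-530 nm emission), with hits raising the fraction of high-intensity nuclei. SW480 colon cells incubated 48 hr with compounds at 37 C.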
Giardia killer: Giardia lamblia killing; Giardia lamblia trophozoite viability; activity change, % at 7.66 µM, hits read low; actives 0.15% (n = 340,000); AID 540267; in the data active means activity change below about -80%; inconclusive means between about -30% and that limit;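 further: parasites exposed to compound for two days anaerobically before the ATP read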
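Luminescence from cellular ATP indicates surviving trophozoites (100 cells/well) following 48 hrs anaerobic compound treatment at 37 deg C; signal develops 15-30 min at room temperature.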
KB-3-1 tox: KB-3-1 parental cell cytotoxicity; actives 1.4% (n = 400,000); KB-3-1 viability, CellTiter-Glo ATP luminescence, 72 h; AID 1347075; Potency, µM (top dose mostly 46.1 µM), hits mostly cytotoxic; further: nearly all actives have a fitted effect of over 60% in size
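72 h, 37 °C compound treatment of KB-3-1 parental cells; CellTiter-Glo added, 10 min, luminescence read. Data corrected against DMSO-only plates and normalized before curve fitting.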
A number is an active result; n = inactive; u = inconclusive; x = no result given; ! = repeats disagree; [ ] = another dose, or the depositor's remark. Unless noted, the call rests on the fitted dose curve; in most records, active means well fitted curve in the direction sought with a large enough effect; inconclusive means small, poorly fitted or top-dose-only effect, or another doubt; inactive means no such curve, though single readings can be large; an effect the other way counts as inactive or inconclusive.

SMILES	S-ASM inh	KB-V1 MDR tox	MCF10A rerep	SW480 rerep	Giardia killer	KB-3-1 tox
COc1ccc(-c2ccc(CNCCCSc3nnnn3C)o2)cc1Cl	x	n	x	x	x	n
CS(=O)(=O)c1ccc(C(=O)OCC(=O)Nc2cccnc2Cl)cc1[N+](=O)[O-]	n	n	3.66µM	u	n	u
COc1ccc(C2=Nn3c(nnc3-c3ccc(OC)cc3)SC2)cc1	n	1.3µM	0.92µM	1.84µM	n	0.651µM
O=C(NCc1cccnc1)C(=O)NCC(c1ccco1)N1CCN(c2ccccc2)CC1 (configuration not stated)	n	9.2µM	n	u	n	n
N#Cc1ccc(NC(=S)NC(=O)C2CC2)cc1	x	n	x	x	x	n
O=C(Nc1ccc(OC(F)F)c(Cl)c1)c1cccc(OC(F)F)c1	n	18µM	n	n	n	u
O=C1C=C(c2ccc3ncccc3c2)C[C@@H](c2ccc(F)cc2)C1	n	n	n	n	n	n
COc1ccc(NC(=S)NCCC2=CCCCC2)cc1OC	n	n	n	n	n	n
Cc1ccc(COC(=O)c2[nH]c3c(c2C)C(=O)CC(c2ccc(Cl)cc2)C3)cc1 (configuration not stated)	x	u	x	x	x	n
CN(CC(=O)Nc1ccc(OC(F)(F)F)cc1)C(=O)c1ccccc1SCC(=O)N1CCCC1	n	7.3µM	n	n	n	16µM
O=C(/C=C/c1ccccc1Cl)c1cccnc1	n	u	5.8µM	u	n	n
CCOc1ccc(C(c2c(O)cc(C)n(Cc3ccco3)c2=O)N2CCN(C)CC2)cc1 (configuration not stated)	x	n	x	x	x	n
CCc1nc(N2CCCCC2C(=O)O)c2oc3ccccc3c2n1 (configuration not stated)	n	n	n	n	n	n
CC(=O)Nc1sc2c(c1C(c1cccc(Cl)c1)N1CCN(CCO)CC1)CCCC2 (configuration not stated)	n	n	n	n	n	n
COc1ccc(C(=O)c2oc3nc(C)cc(C)c3c2N)cc1	n	u	n	n	n	n
CN(C)C=NC1=NN(c2cccc(C(F)(F)F)c2)CC1	n	2.1µM	n	n[9.22 µM]	n	21µM
Cc1cccc(-c2nc(Nc3ccc(N4CCOCC4)cc3)c3ccccc3n2)c1	u	u	20.6µM	n	n	n
Cc1cccc(NC(=O)c2cc(NC(=O)C3CC=CCC3C(=O)O)ccc2N2CCOCC2)c1 (configuration not stated)	n	n	n	n	n	n
COc1ccc(/C=C2\SC(=S)N(CC(=O)OCC(=O)Nc3ccc(C)cc3Cl)C2=O)cc1	n	n	n	n[1.84 µM]	n	n
Cc1ccc(CNC(=O)C2CCN(C(=O)Nc3ccccc3)CC2)cc1	n	n	n	n	n	n
Cc1ccc(NC(=O)CSc2nc3ccc(NC(=O)c4ccco4)cc3s2)cc1	x	n	x	x	x	n
O=C(NCCC1=CCCCC1)c1c(O)nc2sccn2c1=O	n	5.17µM	n	n	n	u
Cc1ccc(Nc2nc(-c3cccnc3)nc3ccccc23)cc1	n	u	14.6µM	9.2µM	n	u
COC(=O)Cn1cnc2c(nnn2-c2cccc(OC)c2)c1=O	n	n	n	n	n	n
CN(C)S(=O)(=O)Oc1ccsc1C(=O)Nc1ccc(Cl)c(Cl)c1	n	u	u	n	n	n
SMILES	S-ASM inh	KB-V1 MDR tox	MCF10A rerep	SW480 rerep	Giardia killer	KB-3-1 tox
COc1ccc(OC)c(-c2nnc3n2N=C(c2ccc(OC)c(OC4CCOC4)c2)CS3)c1 (configuration not stated)	n	u	u	u	n	0.12µM
CCC(=O)Nc1cccc(C(=O)/C=C/c2cc(Br)ccc2OC)c1	n	18µM	2.9µM	3.7µM	n	n
COc1ccccc1-n1nnnc1SCC(=O)Nc1oc(C)c2c(C)n[nH]c(=O)c12	x	n	n	20.6µM	n	n
O=C(Cc1ccc(F)cc1)Nc1cccc(-c2cn3c(n2)SCC3)c1	n	18.4µM	n	n	n	n
COc1ccc(Cl)cc1NC(=O)NCc1ccccn1	n	n	n	n	n	n
Cc1ccc2[nH]c(=O)c(CN(CCO)Cc3nnnn3Cc3ccccc3)cc2c1	x	n	x	x	n	u
COc1cc(NC(=O)CSc2nc3nc(C)c(Cc4ccccc4Cl)c(C)n3n2)cc(OC)c1	x	n	x	x	x	n
O=C(CSc1ncc2c(n1)-c1cc(Cl)ccc1N(Cc1ccccc1)S2(=O)=O)NCc1ccccc1	x	n	x	x	x	n
CNC(=O)COC(=O)/C=C/c1cn(-c2ccccc2)nc1-c1ccc(C)o1	n	n	n	n	n	n
CCc1ccc(-n2c(CCC(=O)O)ccc2-c2ccc(F)cc2)cc1	x	n	x	x	x	n
CCOc1ccccc1NS(=O)(=O)c1cc(-c2cnc(C3CC3)o2)ccc1C	x	n	x	x	x	u
Cc1ccc(-n2nc(C)c3c(C)cc(=O)[nH]c32)cc1	n	u	n	n	n	n
Cc1ccc(C(=O)N/N=c2\sc3ccccc3n2C)cc1	n	n	u	0.651µM	n	n
O=c1c2ccccc2nc(/C=C/c2cccnc2)n1CCc1ccccc1	n	u	29µM	n	n	n
CCCSCCCNC(=O)c1ccc2c(c1)nc1n2CCCCC1	x	n	x	x	x	n
CC(C)S(=O)(=O)C1=NSC2=NC(=O)/C(=C\c3ccc(-c4ccccc4)o3)C(=N)N21	n	16µM	16µM	u	n	n
Nc1ccccc1C(=O)NC(=O)Nc1ccc(Oc2ncc(Br)cn2)c(Cl)c1	n	0.13µM	u	0.517µM	n	0.206µM
C/C(=N\NC(=S)Nc1cc(S(=O)(=O)N2CCOCC2)ccc1Cl)c1ccccc1F	n	3.7µM	u	u	n	u
Cc1ccc(CNC(=O)C2CCCN2C(=O)Nc2ccccc2)cc1 (configuration not stated)	n	n	0.65µM	n	n	n
Cc1ccc(C(=O)Nc2ccc(Cl)cn2)cc1	n	6.5µM	n	n	n	u
COc1cccc(C2=CC(c3ccc(OC)c(OC)c3OC)n3ncnc3N2)c1 (configuration not stated)	x	n	x	x	x	n
CCC(=O)NCCCNc1nc2c(C)cccc2cc1C#N	n	u	n	u	n	n
CC(=O)NC(c1ccc(C)cc1)c1cc(Cl)c2cccnc2c1O (configuration not stated)	n	u	u	2.9µM	n	5.8µM
O=[N+]([O-])c1ccc(N2CCCCCC2)c([N+](=O)[O-])c1	n	n	u	n	n	n
Cc1ccccc1N1C(=O)c2cc(S(N)(=O)=O)c(Cl)cc2NC1C (configuration not stated)	n	n	n	n	n	n
CC(=O)c1cccc(NC(=O)c2ccc(N(Cc3ccccc3)S(C)(=O)=O)cc2)c1	n	21µM	n	n	n	u
COc1ccc(NS(=O)(=O)c2ccc(-c3cnc(C4CC4)o3)cc2)cc1OC	n	u	u	n	n	2.06µM
